Test results taken from publication PMC12529666, “Dysregulation of AGO2-miRNA dynamics underlies the AGO2-associated Lessel–Kreienkamp syndrome”.

Tests used:
Assay in all cases: RNA Bind-n-Seq (nitrocellulose filter binding and sequencing); miR-122 guide loaded in AGO2; 60 min incubation; 30 mM Tris pH 8.0, 100 mM potassium acetate, 2 mM magnesium acetate, 0.5 mM TCEP, 0.005% NP-40, 0.01 mg/ml yeast tRNA; 3 nM AGO2-miR-122, 100 nM RNA library; 60; high values mean tight binding
Conditions in all cases: protein: recombinant; tags: His6 (N-terminal, pFastBac HTA)
AGO2 L192P = AGO2 L192P (Homo sapiens, UniProt Q9UKV8 1-859, L192P;S387D;S824A;S828D;S831D;S834A)
How it was run: (§1)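 His-tagged AGO2 was expressed in Sf9 insect cells by baculovirus, loaded with a synthetic guide RNA, and purified by Ni-NTA and a biotinylated capture oligo. Bound RNA was extracted, reverse-transcribed, barcode-amplified and Illumina-sequenced. Fold enrichment is each sequence's read fraction divided by its input-library read fraction.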

AGO2 A367P = AGO2 A367P (Homo sapiens, UniProt Q9UKV8 1-859, A367P;S387D;S824A;S828D;S831D;S834A)
How it was run: as §1

AGO2 T357M = AGO2 T357M (Homo sapiens, UniProt Q9UKV8 1-859, T357M;S387D;S824A;S828D;S831D;S834A)
How it was run: as §1

AGO2 F182del = AGO2 F182del (Homo sapiens, UniProt Q9UKV8 1-859, S387D;S824A;S828D;S831D;S834A;del182-182)
How it was run: as §1

AGO2 T357M, sequence (Q9UKV8 whole entry T357M/S387D/S824A/S828D/S831D/S834A): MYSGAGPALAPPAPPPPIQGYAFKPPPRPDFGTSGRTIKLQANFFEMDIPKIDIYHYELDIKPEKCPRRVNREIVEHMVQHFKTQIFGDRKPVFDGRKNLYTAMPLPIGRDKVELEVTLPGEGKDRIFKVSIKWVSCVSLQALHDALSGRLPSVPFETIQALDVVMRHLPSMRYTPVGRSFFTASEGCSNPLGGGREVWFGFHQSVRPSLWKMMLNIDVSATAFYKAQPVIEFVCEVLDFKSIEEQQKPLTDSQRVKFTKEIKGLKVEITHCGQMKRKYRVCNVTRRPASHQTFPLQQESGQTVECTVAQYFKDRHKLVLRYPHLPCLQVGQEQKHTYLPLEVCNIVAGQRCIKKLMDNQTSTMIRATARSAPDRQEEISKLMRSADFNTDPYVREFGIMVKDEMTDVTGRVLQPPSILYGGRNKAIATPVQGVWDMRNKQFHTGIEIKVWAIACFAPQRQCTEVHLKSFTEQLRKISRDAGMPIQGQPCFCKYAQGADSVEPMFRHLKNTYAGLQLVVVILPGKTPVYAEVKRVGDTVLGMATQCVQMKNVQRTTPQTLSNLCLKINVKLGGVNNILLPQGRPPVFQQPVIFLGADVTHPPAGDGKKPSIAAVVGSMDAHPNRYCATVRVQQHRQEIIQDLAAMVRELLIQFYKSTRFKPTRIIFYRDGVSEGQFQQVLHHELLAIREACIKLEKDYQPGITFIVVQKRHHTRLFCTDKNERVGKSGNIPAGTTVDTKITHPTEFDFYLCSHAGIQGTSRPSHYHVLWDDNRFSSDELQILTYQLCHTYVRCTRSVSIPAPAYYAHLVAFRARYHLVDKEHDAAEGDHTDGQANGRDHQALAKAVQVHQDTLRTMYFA
AGO2 L192P, sequence (Q9UKV8 whole entry L192P/S387D/S824A/S828D/S831D/S834A): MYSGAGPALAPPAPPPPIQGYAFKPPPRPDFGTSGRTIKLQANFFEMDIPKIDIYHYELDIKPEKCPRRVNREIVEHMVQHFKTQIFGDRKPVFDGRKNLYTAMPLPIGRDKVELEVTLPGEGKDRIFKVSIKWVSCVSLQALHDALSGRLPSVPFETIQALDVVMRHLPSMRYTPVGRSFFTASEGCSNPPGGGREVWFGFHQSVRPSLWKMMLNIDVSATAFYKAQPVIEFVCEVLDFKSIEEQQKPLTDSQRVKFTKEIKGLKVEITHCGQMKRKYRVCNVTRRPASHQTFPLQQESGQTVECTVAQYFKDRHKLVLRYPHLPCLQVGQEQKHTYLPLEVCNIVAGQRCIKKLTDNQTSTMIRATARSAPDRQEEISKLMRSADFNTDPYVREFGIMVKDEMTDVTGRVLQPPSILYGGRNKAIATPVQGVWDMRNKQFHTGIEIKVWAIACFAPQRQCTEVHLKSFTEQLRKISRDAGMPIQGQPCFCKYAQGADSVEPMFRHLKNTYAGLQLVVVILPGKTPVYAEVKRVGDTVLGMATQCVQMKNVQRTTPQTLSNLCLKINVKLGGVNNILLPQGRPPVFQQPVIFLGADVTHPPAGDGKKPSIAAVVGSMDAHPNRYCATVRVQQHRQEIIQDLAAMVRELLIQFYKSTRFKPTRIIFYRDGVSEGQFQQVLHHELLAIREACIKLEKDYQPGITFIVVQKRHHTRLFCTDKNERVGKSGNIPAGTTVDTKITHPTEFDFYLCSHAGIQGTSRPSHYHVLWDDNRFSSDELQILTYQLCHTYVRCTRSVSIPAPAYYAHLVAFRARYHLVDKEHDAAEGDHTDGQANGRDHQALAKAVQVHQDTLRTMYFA
AGO2 F182del, sequence (Q9UKV8 other isoform, or with tags, fused parts or gaps S387D;S824A;S828D;S831D;S834A;del182-182): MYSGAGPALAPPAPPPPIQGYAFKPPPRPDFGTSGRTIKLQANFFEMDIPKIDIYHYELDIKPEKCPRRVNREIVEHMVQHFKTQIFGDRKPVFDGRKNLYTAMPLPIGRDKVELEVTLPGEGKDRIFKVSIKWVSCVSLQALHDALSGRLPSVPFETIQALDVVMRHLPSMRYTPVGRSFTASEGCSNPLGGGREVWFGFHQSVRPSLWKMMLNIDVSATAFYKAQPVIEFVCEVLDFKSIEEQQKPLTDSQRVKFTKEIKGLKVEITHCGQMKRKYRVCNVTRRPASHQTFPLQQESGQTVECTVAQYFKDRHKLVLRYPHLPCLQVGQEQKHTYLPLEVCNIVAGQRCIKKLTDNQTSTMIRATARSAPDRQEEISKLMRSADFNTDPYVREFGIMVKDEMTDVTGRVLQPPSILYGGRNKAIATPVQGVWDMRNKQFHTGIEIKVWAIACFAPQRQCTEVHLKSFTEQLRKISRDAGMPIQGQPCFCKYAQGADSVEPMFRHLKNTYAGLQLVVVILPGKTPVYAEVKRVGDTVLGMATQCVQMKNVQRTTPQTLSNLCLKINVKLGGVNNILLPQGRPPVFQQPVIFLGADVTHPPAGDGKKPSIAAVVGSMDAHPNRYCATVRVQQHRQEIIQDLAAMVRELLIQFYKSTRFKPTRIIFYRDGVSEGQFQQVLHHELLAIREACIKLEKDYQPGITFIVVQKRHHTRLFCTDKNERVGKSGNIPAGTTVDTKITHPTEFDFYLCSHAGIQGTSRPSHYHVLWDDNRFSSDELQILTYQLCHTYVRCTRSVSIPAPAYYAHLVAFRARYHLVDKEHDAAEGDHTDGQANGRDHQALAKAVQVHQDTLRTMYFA
AGO2 A367P, sequence (Q9UKV8 whole entry A367P/S387D/S824A/S828D/S831D/S834A): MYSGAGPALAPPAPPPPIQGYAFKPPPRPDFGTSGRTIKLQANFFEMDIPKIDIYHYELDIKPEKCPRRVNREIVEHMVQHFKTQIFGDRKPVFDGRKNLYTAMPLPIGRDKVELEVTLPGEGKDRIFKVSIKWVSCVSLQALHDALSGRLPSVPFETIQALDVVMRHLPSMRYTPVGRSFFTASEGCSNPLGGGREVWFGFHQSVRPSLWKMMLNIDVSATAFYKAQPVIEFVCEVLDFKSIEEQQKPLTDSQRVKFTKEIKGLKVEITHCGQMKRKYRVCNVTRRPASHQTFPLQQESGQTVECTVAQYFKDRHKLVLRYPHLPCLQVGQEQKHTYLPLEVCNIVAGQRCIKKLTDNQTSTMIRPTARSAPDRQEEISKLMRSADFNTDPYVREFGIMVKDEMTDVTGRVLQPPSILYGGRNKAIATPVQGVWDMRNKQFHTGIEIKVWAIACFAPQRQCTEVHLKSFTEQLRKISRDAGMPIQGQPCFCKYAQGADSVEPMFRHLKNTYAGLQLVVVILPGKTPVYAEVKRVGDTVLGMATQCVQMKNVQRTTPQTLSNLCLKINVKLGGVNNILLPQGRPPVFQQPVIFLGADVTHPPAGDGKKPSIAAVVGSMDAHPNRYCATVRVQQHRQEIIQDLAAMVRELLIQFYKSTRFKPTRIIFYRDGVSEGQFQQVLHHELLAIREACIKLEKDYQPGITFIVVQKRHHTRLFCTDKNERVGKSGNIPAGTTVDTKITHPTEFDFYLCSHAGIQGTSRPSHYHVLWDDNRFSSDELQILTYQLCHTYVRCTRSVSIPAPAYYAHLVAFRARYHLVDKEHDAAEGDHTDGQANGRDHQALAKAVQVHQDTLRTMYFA

Binder	binding signal (AGO2 L192P)	binding signal (AGO2 A367P)	binding signal (AGO2 T357M)	binding signal (AGO2 F182del)
ACACTTTG (ssRNA, constant regions annealed to DNA blockers; guide miR-122 5' phosphate) RNA 1: GAGUUCUACAGUCCGACGAUCCCAACACACUUUGCACCUGGAAUUCUCGGGUGCCAA RNA 2: UGGAGUGUGACAAUGGUGUUUG DNA 1: GATCGTCGGACTGTAGAACTC DNA 2: TTGGCACCCGAGAATTCCA	0.388 fold enrichment over input	0.177 fold enrichment over input	0.494 fold enrichment over input	
ATACCCTA (ssRNA, constant regions annealed to DNA blockers; guide miR-122 5' phosphate) RNA 1: GAGUUCUACAGUCCGACGAUCCCAACAUACCCUACACCUGGAAUUCUCGGGUGCCAA RNA 2: UGGAGUGUGACAAUGGUGUUUG DNA 1: GATCGTCGGACTGTAGAACTC DNA 2: TTGGCACCCGAGAATTCCA	0.447 fold enrichment over input	0.148 fold enrichment over input	0.496 fold enrichment over input	
GTACTTTA (ssRNA, constant regions annealed to DNA blockers; guide miR-122 5' phosphate) RNA 1: GAGUUCUACAGUCCGACGAUCCCAACGUACUUUACACCUGGAAUUCUCGGGUGCCAA RNA 2: UGGAGUGUGACAAUGGUGUUUG DNA 1: GATCGTCGGACTGTAGAACTC DNA 2: TTGGCACCCGAGAATTCCA	0.446 fold enrichment over input	0.161 fold enrichment over input	0.636 fold enrichment over input	
ACGTCCTG (ssRNA, constant regions annealed to DNA blockers; guide miR-122 5' phosphate) RNA 1: GAGUUCUACAGUCCGACGAUCCCAACACGUCCUGCACCUGGAAUUCUCGGGUGCCAA RNA 2: UGGAGUGUGACAAUGGUGUUUG DNA 1: GATCGTCGGACTGTAGAACTC DNA 2: TTGGCACCCGAGAATTCCA	0.312 fold enrichment over input	0.143 fold enrichment over input	0.434 fold enrichment over input	
GTACCCCA (ssRNA, constant regions annealed to DNA blockers; guide miR-122 5' phosphate) RNA 1: GAGUUCUACAGUCCGACGAUCCCAACGUACCCCACACCUGGAAUUCUCGGGUGCCAA RNA 2: UGGAGUGUGACAAUGGUGUUUG DNA 1: GATCGTCGGACTGTAGAACTC DNA 2: TTGGCACCCGAGAATTCCA	0.497 fold enrichment over input	0.247 fold enrichment over input	0.616 fold enrichment over input	0.455 fold enrichment over input
GTGCTCTA (ssRNA, constant regions annealed to DNA blockers; guide miR-122 5' phosphate) RNA 1: GAGUUCUACAGUCCGACGAUCCCAACGUGCUCUACACCUGGAAUUCUCGGGUGCCAA RNA 2: UGGAGUGUGACAAUGGUGUUUG DNA 1: GATCGTCGGACTGTAGAACTC DNA 2: TTGGCACCCGAGAATTCCA	0.463 fold enrichment over input	0.178 fold enrichment over input	0.601 fold enrichment over input	
GCATCTTA (ssRNA, constant regions annealed to DNA blockers; guide miR-122 5' phosphate) RNA 1: GAGUUCUACAGUCCGACGAUCCCAACGCAUCUUACACCUGGAAUUCUCGGGUGCCAA RNA 2: UGGAGUGUGACAAUGGUGUUUG DNA 1: GATCGTCGGACTGTAGAACTC DNA 2: TTGGCACCCGAGAATTCCA	0.487 fold enrichment over input	0.189 fold enrichment over input	0.676 fold enrichment over input	
GCGTTCCG (ssRNA, constant regions annealed to DNA blockers; guide miR-122 5' phosphate) RNA 1: GAGUUCUACAGUCCGACGAUCCCAACGCGUUCCGCACCUGGAAUUCUCGGGUGCCAA RNA 2: UGGAGUGUGACAAUGGUGUUUG DNA 1: GATCGTCGGACTGTAGAACTC DNA 2: TTGGCACCCGAGAATTCCA	0.404 fold enrichment over input	0.149 fold enrichment over input	0.583 fold enrichment over input	
GTGTTTCA (ssRNA, constant regions annealed to DNA blockers; guide miR-122 5' phosphate) RNA 1: GAGUUCUACAGUCCGACGAUCCCAACGUGUUUCACACCUGGAAUUCUCGGGUGCCAA RNA 2: UGGAGUGUGACAAUGGUGUUUG DNA 1: GATCGTCGGACTGTAGAACTC DNA 2: TTGGCACCCGAGAATTCCA	0.477 fold enrichment over input	0.178 fold enrichment over input	0.587 fold enrichment over input	
GCACCCTG (ssRNA, constant regions annealed to DNA blockers; guide miR-122 5' phosphate) RNA 1: GAGUUCUACAGUCCGACGAUCCCAACGCACCCUGCACCUGGAAUUCUCGGGUGCCAA RNA 2: UGGAGUGUGACAAUGGUGUUUG DNA 1: GATCGTCGGACTGTAGAACTC DNA 2: TTGGCACCCGAGAATTCCA	0.416 fold enrichment over input	0.171 fold enrichment over input	0.566 fold enrichment over input	0.176 fold enrichment over input
GTGCCCTA (ssRNA, constant regions annealed to DNA blockers; guide miR-122 5' phosphate) RNA 1: GAGUUCUACAGUCCGACGAUCCCAACGUGCCCUACACCUGGAAUUCUCGGGUGCCAA RNA 2: UGGAGUGUGACAAUGGUGUUUG DNA 1: GATCGTCGGACTGTAGAACTC DNA 2: TTGGCACCCGAGAATTCCA	0.458 fold enrichment over input	0.188 fold enrichment over input	0.663 fold enrichment over input	
ATGCCCCG (ssRNA, constant regions annealed to DNA blockers; guide miR-122 5' phosphate) RNA 1: GAGUUCUACAGUCCGACGAUCCCAACAUGCCCCGCACCUGGAAUUCUCGGGUGCCAA RNA 2: UGGAGUGUGACAAUGGUGUUUG DNA 1: GATCGTCGGACTGTAGAACTC DNA 2: TTGGCACCCGAGAATTCCA	0.377 fold enrichment over input	0.134 fold enrichment over input	0.489 fold enrichment over input	
GTGTTTTA (ssRNA, constant regions annealed to DNA blockers; guide miR-122 5' phosphate) RNA 1: GAGUUCUACAGUCCGACGAUCCCAACGUGUUUUACACCUGGAAUUCUCGGGUGCCAA RNA 2: UGGAGUGUGACAAUGGUGUUUG DNA 1: GATCGTCGGACTGTAGAACTC DNA 2: TTGGCACCCGAGAATTCCA	0.467 fold enrichment over input	0.167 fold enrichment over input	0.565 fold enrichment over input	
ACGCCTTG (ssRNA, constant regions annealed to DNA blockers; guide miR-122 5' phosphate) RNA 1: GAGUUCUACAGUCCGACGAUCCCAACACGCCUUGCACCUGGAAUUCUCGGGUGCCAA RNA 2: UGGAGUGUGACAAUGGUGUUUG DNA 1: GATCGTCGGACTGTAGAACTC DNA 2: TTGGCACCCGAGAATTCCA	0.367 fold enrichment over input	0.164 fold enrichment over input	0.54 fold enrichment over input	
GCACTTTA (ssRNA, constant regions annealed to DNA blockers; guide miR-122 5' phosphate) RNA 1: GAGUUCUACAGUCCGACGAUCCCAACGCACUUUACACCUGGAAUUCUCGGGUGCCAA RNA 2: UGGAGUGUGACAAUGGUGUUUG DNA 1: GATCGTCGGACTGTAGAACTC DNA 2: TTGGCACCCGAGAATTCCA	0.493 fold enrichment over input	0.209 fold enrichment over input	0.763 fold enrichment over input	0.122 fold enrichment over input
ATGTTTTG (ssRNA, constant regions annealed to DNA blockers; guide miR-122 5' phosphate) RNA 1: GAGUUCUACAGUCCGACGAUCCCAACAUGUUUUGCACCUGGAAUUCUCGGGUGCCAA RNA 2: UGGAGUGUGACAAUGGUGUUUG DNA 1: GATCGTCGGACTGTAGAACTC DNA 2: TTGGCACCCGAGAATTCCA	0.387 fold enrichment over input	0.134 fold enrichment over input	0.541 fold enrichment over input	
GTATCCTA (ssRNA, constant regions annealed to DNA blockers; guide miR-122 5' phosphate) RNA 1: GAGUUCUACAGUCCGACGAUCCCAACGUAUCCUACACCUGGAAUUCUCGGGUGCCAA RNA 2: UGGAGUGUGACAAUGGUGUUUG DNA 1: GATCGTCGGACTGTAGAACTC DNA 2: TTGGCACCCGAGAATTCCA	0.448 fold enrichment over input	0.17 fold enrichment over input	0.563 fold enrichment over input	0.121 fold enrichment over input
GCGTCTTA (ssRNA, constant regions annealed to DNA blockers; guide miR-122 5' phosphate) RNA 1: GAGUUCUACAGUCCGACGAUCCCAACGCGUCUUACACCUGGAAUUCUCGGGUGCCAA RNA 2: UGGAGUGUGACAAUGGUGUUUG DNA 1: GATCGTCGGACTGTAGAACTC DNA 2: TTGGCACCCGAGAATTCCA	0.473 fold enrichment over input	0.2 fold enrichment over input	0.656 fold enrichment over input	
ATACCCCA (ssRNA, constant regions annealed to DNA blockers; guide miR-122 5' phosphate) RNA 1: GAGUUCUACAGUCCGACGAUCCCAACAUACCCCACACCUGGAAUUCUCGGGUGCCAA RNA 2: UGGAGUGUGACAAUGGUGUUUG DNA 1: GATCGTCGGACTGTAGAACTC DNA 2: TTGGCACCCGAGAATTCCA	0.5 fold enrichment over input	0.177 fold enrichment over input	0.552 fold enrichment over input	0.199 fold enrichment over input
GTACCCTA (ssRNA, constant regions annealed to DNA blockers; guide miR-122 5' phosphate) RNA 1: GAGUUCUACAGUCCGACGAUCCCAACGUACCCUACACCUGGAAUUCUCGGGUGCCAA RNA 2: UGGAGUGUGACAAUGGUGUUUG DNA 1: GATCGTCGGACTGTAGAACTC DNA 2: TTGGCACCCGAGAATTCCA	0.468 fold enrichment over input	0.168 fold enrichment over input	0.602 fold enrichment over input	
ACATTCTG (ssRNA, constant regions annealed to DNA blockers; guide miR-122 5' phosphate) RNA 1: GAGUUCUACAGUCCGACGAUCCCAACACAUUCUGCACCUGGAAUUCUCGGGUGCCAA RNA 2: UGGAGUGUGACAAUGGUGUUUG DNA 1: GATCGTCGGACTGTAGAACTC DNA 2: TTGGCACCCGAGAATTCCA	0.392 fold enrichment over input	0.13 fold enrichment over input	0.531 fold enrichment over input	
GTGTCCTA (ssRNA, constant regions annealed to DNA blockers; guide miR-122 5' phosphate) RNA 1: GAGUUCUACAGUCCGACGAUCCCAACGUGUCCUACACCUGGAAUUCUCGGGUGCCAA RNA 2: UGGAGUGUGACAAUGGUGUUUG DNA 1: GATCGTCGGACTGTAGAACTC DNA 2: TTGGCACCCGAGAATTCCA	0.451 fold enrichment over input	0.158 fold enrichment over input	0.528 fold enrichment over input	
